Laboratory results taken from PubChem BioAssay (NCI).
“And” between values parts separate entries of the source, which are not always exact repeats. Equal values may be shown once. This is part of a sample that, as a whole, favours compounds with a hit. Of some 83,000 tested, about 20% had one in any assay.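 Each cell line was grown in a 96-well plate and treated with one concentration of compound for 48 hours. Values below 10 were considered active.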

How the values were obtained:
Experiment in all cases: NCI-60 one-dose screen, 48 h (100 = growth as untreated, 0 = no growth, -100 = all killed)
Details in all cases: 10 µM unless noted
[1] = system: SK-MEL-2 melanoma
[2] = system: SN12C renal
[3] = system: TK-10 renal
[4] = system: ACHN renal
[5] = system: CAKI-1 renal
[6] = system: A498 renal
[7] = system: CCRF-CEM leukemia
[8] = system: MOLT-4 leukemia
[9] = system: SR leukemia
[10] = system: RPMI-8226 leukemia
[11] = system: OVCAR-8 ovarian
[12] = system: OVCAR-5 ovarian
[13] = system: OVCAR-4 ovarian
[14] = system: SK-OV-3 ovarian
[15] = system: OVCAR-3 ovarian
[16] = system: HS 578T breast
[17] = system: NCI/ADR-RES ovarian
[18] = system: UO-31 renal
[19] = system: IGROV1 ovarian

Measured: growth

CCOC(=N)c1ccc(C(=N)OCC)cc1
inactive: [1] 103% | [2] 98.4% | [3] 96.6% | [4] 102% | [5] 99% | [6] 90.6% | [7] 107% | [8] 111% | [9] 91.7% | [10] 109% | [11] 105% | [12] 105% | [13] 106% | [14] 93.2% | [15] 124% | [16] 96.8% | [17] 104%

CCC/C(=N/NC(N)=O)c1ccco1
inactive: [1] 94.8% | [2] 93% | [18] 90.6% | [3] 88.3% | [4] 94.9% | [5] 92.7% | [6] 68.1% | [7] 97.8% | [8] 80.3% | [9] 96.1% | [10] 95.2% | [11] 98% | [12] 91.2% | [13] 102% | [14] 91.6% | [19] 104% | [15] 117% | [16] 97.5% | [17] 100%

CC(C)(C)OC(=O)CC1(O)CCCCC1
inactive: [1] 107% | [2] 100% | [18] 101% | [3] 99.6% | [4] 105% | [6] 84.6% | [7] 106% | [8] 108% | [9] 105% | [10] 107% | [11] 108% | [12] 115% | [13] 97.9% | [14] 105% | [19] 114% | [15] 108% | [16] 102% | [17] 107%

COC1C(OC(N)=O)C(O)C(Oc2ccc3c(O)c(NC(=O)c4ccc(O)c(CC=C(C)C)c4)c(=O)oc3c2C)OC1(C)C (stereo not given)
inactive: [1] 105% and 111% | [2] 106% and 97.3% | [18] 107% and 96.9% | [3] 115% and 108% | [4] 23.8% and 101% | [5] 85.9% and 101% | [6] 106% and 70.8% | [7] 90% and 59.2% | [8] 75.4% and 93.5% | [9] 84% and 80% | [10] 99.5% and 80.1% | [11] 103% | [12] 86.8% and 91.4% | [13] 111% and 98.9% | [14] 112% and 121% | [19] 137% and 129% | [15] 97.3% and 90.6% | [16] 89.4% and 102% | [17] 106% and 97.1%

CCOC(=O)NC(N)=O
inactive: [1] 98.7% and 126% | [2] 103% and 98.1% | [18] 86.6% and 95.3% | [3] 88.4% | [4] 100% and 103% | [6] 101% and 104% | [7] 99.2% and 99.3% | [8] 97.2% and 106% | [9] 90.3% and 108% | [10] 101% and 99.4% | [11] 102% and 97% | [12] 101% | [13] 116% and 106% | [14] 104% and 114% | [19] 98% and 110% | [15] 113% and 125% | [17] 105% and 107%

C/C(CC(C)C)=N/NC(N)=S
inactive: [1] 107% | [2] 87.2% | [18] 62.1% | [3] 105% | [4] 98.3% | [5] 104% | [6] 87.6% | [7] 43.8% | [8] 52.1% | [9] 90.9% | [10] 73.7% | [11] 69% | [12] 114% | [13] 72.2% | [14] 105% | [15] 48.1% | [16] 96.8% | [17] 46.7%

COc1ccc(C(=O)C(O)c2ccc(OC)cc2)cc1 (stereo not given)
inactive: [1] 111% and 108% | [2] 113% and 112% | [3] 102% and 107% | [4] 109% and 112% | [5] 104% and 100% | [6] 97.4% and 104% | [7] 108% and 105% | [8] 107% and 100% | [9] 102% and 94% | [10] 112% and 106% | [11] 99.8% and 101% | [12] 111% and 109% | [13] 103% and 102% | [19] 102% and 110% | [15] 112% and 107% | [16] 112% and 102% | [17] 102%
